# Source: PubChem BioAssay
# The full list was thinned out, with hits kept by preference.
# CapD inh = CapD enzyme inhibition; purified CapD enzyme, fluorescence intensity read-out; stronger effect = lower value; z-score (no concentration beside the values); 140,000 compounds, 0.23% hits; AID 492967; in the data active = z-score mostly below about -2.9, no sharp cut-off; inactive = mostly above about -1.9
# * hit, by the source's call.
SMILES,CapD inh
COC(=O)c1noc(C)c1C(=O)/C=C/N1CCCCC1,8.3
O=C(c1ccc(F)cc1)c1cc2ccc(O)cc2oc1=O,-6.4*
CCCCOc1ccc(C(=O)Nc2ccc(-c3nc4ccccc4o3)c(O)c2)cc1,0.61
CCOc1ccccc1C1SCC(=O)Nc2c1c(=O)[nH]n2C1CCCC1 (configuration not stated),0.8
CCOC(=O)C1C(c2ccccc2)NC(=S)NC1(O)c1ccccc1 (configuration not stated),-0.32
CC(C)(C)OC(=O)N1CCN(S(=O)(=O)c2ccc(N3C(=O)CC4(CCCC4)C3=O)c(Cl)c2)CC1,0.73
CC(=O)Nc1cccc(F)c1C(=O)O,-0.13
C=CCN1C(=O)NC(=O)/C(=C/c2ccco2)C1=O,-0.03
CN(C)C(=O)c1cn(-c2ccccc2)c(=O)c2ccccc12,4.7
COc1cc(C(=O)/C=C/Nc2ccc(N(C)C)cc2)cc(OC)c1OC,-0.29
N#C/C(=N/O)c1nc2ccccc2s1,-4.5*
CC1CCC(NC(=O)c2cc3oc4ccccc4c3n2C)CC1 (configuration not stated),0.92
Cc1ccc2cc(C#N)c(=O)[nH]c2c1,69
CCOC(=O)CCc1n[nH]c(=O)[nH]c1=O,-0.035
COc1cc(CN2CCN(CCOC(=O)NNC(=O)c3csc(C)n3)CC2)cc2c1OCO2,-0.82
CC(=O)n1c(=S)[nH]c2ccccc21,-5.2*
COc1ccc(S(=O)(=O)c2n[nH]n3c2nc(=O)c2ccccc23)cc1,5.4
CCOC(=O)c1ccc(N/C=C(\C(C)=O)c2ccc(OC)c(OC)c2)cc1,-0.12
NC(CO)C(=O)NNCc1ccc(O)c(O)c1O (configuration not stated),0.07
O=C(CCSc1ccccc1)NCc1cccnc1,-0.22
CC(=O)Oc1ccc(C2Nc3c(C(=O)c4ccccc4)cc(Cl)cc3C3C=CCC32)cc1 (configuration not stated),-0.005
Cc1nn(CCCC(=O)N2CCCCC2)c(=O)c2c1sc1ccccc12,8.5
C(=N\n1cnnc1)/c1ccccc1,0.41
Cc1cc[n+](C2C(c3ccc(Br)cc3)C(C#N)=C([S-])NC2(O)C2CC2)cc1 (configuration not stated),6.1
CCOc1ccc(-c2cc(C(N)=O)on2)cc1,-0.86
SMILES,CapD inh
O=C(Nc1ccccc1N1CCCCC1)C1CCCCC1,-0.64
O=c1oc(-c2cccc(C(F)(F)F)c2)nc2cccc(F)c12,0.36
O=[N+]([O-])c1cccc(C2(O)CN(c3ccccc3)C3=[N+]2CCCS3)c1 (configuration not stated),-0.42
COc1ccc(-c2cc(-c3ccccc3)nc(SCC(=O)N3CCOCC3)c2C#N)cc1,3
CCOC(=O)c1cc2ccc(OCc3ccccc3)cc2oc1=O,-0.085
CCN1CCCC1CNC(=O)OCc1ccc(C(C)(C)C)cc1 (configuration not stated),-0.77
CC(Oc1cccc(Cl)c1)C(=O)O/N=C(\N)c1cccnc1 (configuration not stated),-6*
COc1ccc2c(C)nc(/N=C(\N)NC(C)=O)nc2c1,42
COc1cccc(NC(=S)/N=C(\N)Nc2nc(C)c3ccccc3n2)c1,-5.9*
Cc1nc(-c2ccc3c(c2)CCO3)no1,1.3
Cc1ccc(C)n1-c1ccc(CC(=O)O)cc1,-3.2
CSc1ccc(/C=C/[N+](=O)[O-])cc1,-0.96
C=CCN1C(=O)/C(=C/c2ccco2)C(=O)NC1=S,-4.7*
O=C(Cn1c(=O)n(CCc2ccccc2)c(=O)c2ccccc21)Nc1ccc(Cl)cc1,0.53
Cc1cc2c(n1-c1ccc(C(=O)O)cc1)CCCC2,-7.5*
CC1=NNC(=O)C1Cc1ccccc1 (configuration not stated),-0.42
CN(C(=O)Cn1cnc2onc(-c3ccc(F)cc3)c2c1=O)c1ccc(Br)cc1,-0.045
CC(=O)/C(=C/Nc1ccc(I)cc1)c1ccccc1,-1.3
O=C(Nc1ccccc1)c1ccc(Br)cc1,-0.42
Cc1cc(N2CCN(c3ccccn3)CC2)n2ncnc2n1,-0.31
Cc1c(-c2csc(CS(=O)(=O)C(C)(C)C)n2)sc2ccccc12,-0.9
COc1ccc(CN(CCC2CCOC(C)(C)C2)C(C)=O)cc1 (configuration not stated),0.38
CCn1c(C(=O)N2CCCC(C(=O)NCCc3ccc(S(N)(=O)=O)cc3)C2)cc2sccc21 (configuration not stated),0.33
Cc1ccc(C(C)C)c(OCCn2c(CCNC(=O)c3ccco3)nc3ccccc32)c1,-0.4
Ic1cccc(-c2nnc(-c3ccccc3)o2)c1,0.065
SMILES,CapD inh
Cc1ccc(NC(=O)c2sc(=S)n3c2[nH]c(=O)c2ccccc23)c(C)c1,-1.3
CCCCN(CC)Cc1ccc(CNC(=O)Nc2ccccc2)o1,-5.1*
CC1(C)CC(=O)C(C(=S)Nc2ccccc2)C(=O)C1,-0.09
O=C(O)c1cc2cccc([N+](=O)[O-])c2[nH]1,-4.6*
C[C@H](c1ccccc1)N1C(=O)CC[C@H]2CC(=O)CC[C@@H]21,-0.09
Cc1cccc(N2CCN(C(=O)c3ccc4c(=O)[nH]c5c(C(=O)NC(C)C)sc(=S)n5c4c3)CC2)c1C,-3.9*
